# Key:
# [1] = molecular target: T1, Ephrin type-A receptor 3 (Homo sapiens) (UniProt P29320); details: at 10 µM
# T1 sequence (whole entry): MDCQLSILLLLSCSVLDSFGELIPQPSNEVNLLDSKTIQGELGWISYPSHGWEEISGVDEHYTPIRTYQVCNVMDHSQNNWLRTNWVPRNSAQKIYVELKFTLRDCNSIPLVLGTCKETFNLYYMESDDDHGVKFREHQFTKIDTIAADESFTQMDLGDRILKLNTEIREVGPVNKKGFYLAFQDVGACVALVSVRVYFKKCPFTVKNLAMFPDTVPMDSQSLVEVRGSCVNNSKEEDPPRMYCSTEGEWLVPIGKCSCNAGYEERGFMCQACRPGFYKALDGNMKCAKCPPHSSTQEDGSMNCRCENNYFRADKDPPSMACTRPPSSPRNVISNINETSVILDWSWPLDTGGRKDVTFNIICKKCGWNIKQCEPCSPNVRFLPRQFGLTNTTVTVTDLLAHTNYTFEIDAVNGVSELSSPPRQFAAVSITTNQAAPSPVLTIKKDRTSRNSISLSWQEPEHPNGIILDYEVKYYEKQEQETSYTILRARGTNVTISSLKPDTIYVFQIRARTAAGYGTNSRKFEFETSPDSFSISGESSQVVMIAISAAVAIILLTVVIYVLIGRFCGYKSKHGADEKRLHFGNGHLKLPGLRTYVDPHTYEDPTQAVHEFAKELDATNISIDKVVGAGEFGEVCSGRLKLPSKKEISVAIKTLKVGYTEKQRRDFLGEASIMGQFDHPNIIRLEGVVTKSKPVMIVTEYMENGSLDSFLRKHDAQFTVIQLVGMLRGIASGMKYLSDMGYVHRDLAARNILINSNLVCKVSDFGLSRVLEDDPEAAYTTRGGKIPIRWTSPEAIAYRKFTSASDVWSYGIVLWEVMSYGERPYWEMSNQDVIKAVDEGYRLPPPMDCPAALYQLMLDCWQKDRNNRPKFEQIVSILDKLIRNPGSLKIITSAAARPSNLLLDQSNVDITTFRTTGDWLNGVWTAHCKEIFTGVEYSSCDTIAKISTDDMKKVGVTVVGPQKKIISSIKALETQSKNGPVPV
# [2] = molecular target: Ephrin type-A receptor 4 (Homo sapiens) (UniProt P54764); details: at 1 µM
# Ephrin type-A receptor 4 (Homo sapiens), sequence (P54764 whole entry): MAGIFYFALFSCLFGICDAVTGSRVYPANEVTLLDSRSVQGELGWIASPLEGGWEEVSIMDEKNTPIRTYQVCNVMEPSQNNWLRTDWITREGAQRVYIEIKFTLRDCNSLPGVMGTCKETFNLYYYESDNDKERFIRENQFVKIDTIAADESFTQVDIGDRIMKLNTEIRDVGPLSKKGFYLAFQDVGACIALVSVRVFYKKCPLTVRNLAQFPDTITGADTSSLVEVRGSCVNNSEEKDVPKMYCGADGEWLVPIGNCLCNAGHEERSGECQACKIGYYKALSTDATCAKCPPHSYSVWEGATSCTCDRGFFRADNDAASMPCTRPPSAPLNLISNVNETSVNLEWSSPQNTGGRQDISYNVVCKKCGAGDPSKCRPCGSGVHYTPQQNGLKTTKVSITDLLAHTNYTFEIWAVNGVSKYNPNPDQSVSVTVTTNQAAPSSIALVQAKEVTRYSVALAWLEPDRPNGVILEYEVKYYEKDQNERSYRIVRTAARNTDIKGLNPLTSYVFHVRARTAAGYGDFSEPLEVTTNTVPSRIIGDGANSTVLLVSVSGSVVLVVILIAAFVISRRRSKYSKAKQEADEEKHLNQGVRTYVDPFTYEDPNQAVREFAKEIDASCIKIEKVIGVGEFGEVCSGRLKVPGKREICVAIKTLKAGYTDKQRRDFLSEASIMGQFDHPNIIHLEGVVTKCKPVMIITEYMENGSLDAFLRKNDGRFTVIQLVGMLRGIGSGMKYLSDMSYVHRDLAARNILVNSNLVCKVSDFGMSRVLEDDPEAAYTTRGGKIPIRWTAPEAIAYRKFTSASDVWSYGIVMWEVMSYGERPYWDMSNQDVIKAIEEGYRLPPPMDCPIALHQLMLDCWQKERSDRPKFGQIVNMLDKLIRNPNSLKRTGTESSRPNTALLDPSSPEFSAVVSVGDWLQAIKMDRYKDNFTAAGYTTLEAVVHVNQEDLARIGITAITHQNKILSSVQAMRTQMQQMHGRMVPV
# [3] = molecular target: Ephrin type-A receptor 4 (Homo sapiens) (UniProt P54764); details: at 10 µM
# [4] = molecular target: Ephrin type-A receptor 5 (Homo sapiens) (UniProt P54756); details: at 1 µM
# Ephrin type-A receptor 5 (Homo sapiens), sequence (P54756 whole entry): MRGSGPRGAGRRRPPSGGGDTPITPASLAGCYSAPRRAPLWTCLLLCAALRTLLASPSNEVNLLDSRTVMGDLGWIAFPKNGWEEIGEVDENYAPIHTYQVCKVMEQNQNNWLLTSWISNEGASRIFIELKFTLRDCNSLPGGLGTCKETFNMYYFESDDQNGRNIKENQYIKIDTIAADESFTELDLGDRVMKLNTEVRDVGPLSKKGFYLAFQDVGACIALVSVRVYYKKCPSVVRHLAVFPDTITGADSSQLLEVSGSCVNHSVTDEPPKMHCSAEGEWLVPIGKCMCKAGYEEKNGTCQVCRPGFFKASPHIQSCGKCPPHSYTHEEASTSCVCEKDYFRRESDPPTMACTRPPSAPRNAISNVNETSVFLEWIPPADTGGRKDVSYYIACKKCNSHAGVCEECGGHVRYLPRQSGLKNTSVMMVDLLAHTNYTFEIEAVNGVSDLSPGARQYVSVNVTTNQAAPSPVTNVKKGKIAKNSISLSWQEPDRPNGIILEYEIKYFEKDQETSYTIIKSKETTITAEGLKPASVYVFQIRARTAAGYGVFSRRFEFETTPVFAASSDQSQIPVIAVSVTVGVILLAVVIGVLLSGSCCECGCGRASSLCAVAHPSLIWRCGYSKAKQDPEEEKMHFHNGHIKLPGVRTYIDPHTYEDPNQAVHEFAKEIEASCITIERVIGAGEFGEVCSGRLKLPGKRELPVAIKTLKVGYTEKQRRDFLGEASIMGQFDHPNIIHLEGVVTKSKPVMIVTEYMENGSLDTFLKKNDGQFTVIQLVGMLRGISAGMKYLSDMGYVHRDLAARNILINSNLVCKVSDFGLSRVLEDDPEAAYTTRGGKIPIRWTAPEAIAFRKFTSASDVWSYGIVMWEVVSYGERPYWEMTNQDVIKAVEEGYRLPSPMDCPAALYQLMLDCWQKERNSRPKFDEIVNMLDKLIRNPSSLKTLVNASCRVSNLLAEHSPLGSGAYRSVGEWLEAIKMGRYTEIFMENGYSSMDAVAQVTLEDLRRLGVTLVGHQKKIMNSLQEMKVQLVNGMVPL
# [5] = molecular target: Ephrin type-A receptor 5 (Homo sapiens) (UniProt P54756); details: at 10 µM
# [6] = molecular target: Ephrin type-A receptor 7 (Homo sapiens) (UniProt Q15375); details: at 1 µM
# Ephrin type-A receptor 7 (Homo sapiens), sequence (Q15375 28-998 limits assumed): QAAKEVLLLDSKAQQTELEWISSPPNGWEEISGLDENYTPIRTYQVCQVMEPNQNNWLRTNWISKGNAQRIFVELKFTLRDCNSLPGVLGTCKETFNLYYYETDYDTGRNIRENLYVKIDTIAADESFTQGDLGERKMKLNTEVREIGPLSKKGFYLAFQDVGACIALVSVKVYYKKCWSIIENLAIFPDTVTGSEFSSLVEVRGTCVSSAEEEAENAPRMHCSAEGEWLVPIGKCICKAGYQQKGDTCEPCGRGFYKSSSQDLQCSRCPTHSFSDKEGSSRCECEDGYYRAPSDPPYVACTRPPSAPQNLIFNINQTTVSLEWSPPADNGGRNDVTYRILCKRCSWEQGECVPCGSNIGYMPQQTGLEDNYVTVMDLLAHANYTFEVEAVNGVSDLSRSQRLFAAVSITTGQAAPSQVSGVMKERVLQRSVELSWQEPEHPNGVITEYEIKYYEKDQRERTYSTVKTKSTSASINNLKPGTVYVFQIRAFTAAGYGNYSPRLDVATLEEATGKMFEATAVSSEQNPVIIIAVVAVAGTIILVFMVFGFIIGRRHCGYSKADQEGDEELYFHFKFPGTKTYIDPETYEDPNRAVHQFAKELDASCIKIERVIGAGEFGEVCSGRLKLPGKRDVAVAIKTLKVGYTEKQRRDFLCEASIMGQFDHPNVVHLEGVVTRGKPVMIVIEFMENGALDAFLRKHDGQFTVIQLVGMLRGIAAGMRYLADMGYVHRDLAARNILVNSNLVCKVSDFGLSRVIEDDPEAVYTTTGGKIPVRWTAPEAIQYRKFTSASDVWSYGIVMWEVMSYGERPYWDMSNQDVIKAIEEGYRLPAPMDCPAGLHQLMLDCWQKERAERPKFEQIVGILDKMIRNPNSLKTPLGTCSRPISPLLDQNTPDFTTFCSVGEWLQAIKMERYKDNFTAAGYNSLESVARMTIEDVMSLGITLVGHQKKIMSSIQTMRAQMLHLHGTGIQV
# [7] = molecular target: Ephrin type-A receptor 7 (Homo sapiens) (UniProt Q15375); details: at 10 µM
# [8] = molecular target: T2, Ephrin type-A receptor 8 (Homo sapiens) (UniProt P29322); details: at 1 µM
# T2 sequence (whole entry): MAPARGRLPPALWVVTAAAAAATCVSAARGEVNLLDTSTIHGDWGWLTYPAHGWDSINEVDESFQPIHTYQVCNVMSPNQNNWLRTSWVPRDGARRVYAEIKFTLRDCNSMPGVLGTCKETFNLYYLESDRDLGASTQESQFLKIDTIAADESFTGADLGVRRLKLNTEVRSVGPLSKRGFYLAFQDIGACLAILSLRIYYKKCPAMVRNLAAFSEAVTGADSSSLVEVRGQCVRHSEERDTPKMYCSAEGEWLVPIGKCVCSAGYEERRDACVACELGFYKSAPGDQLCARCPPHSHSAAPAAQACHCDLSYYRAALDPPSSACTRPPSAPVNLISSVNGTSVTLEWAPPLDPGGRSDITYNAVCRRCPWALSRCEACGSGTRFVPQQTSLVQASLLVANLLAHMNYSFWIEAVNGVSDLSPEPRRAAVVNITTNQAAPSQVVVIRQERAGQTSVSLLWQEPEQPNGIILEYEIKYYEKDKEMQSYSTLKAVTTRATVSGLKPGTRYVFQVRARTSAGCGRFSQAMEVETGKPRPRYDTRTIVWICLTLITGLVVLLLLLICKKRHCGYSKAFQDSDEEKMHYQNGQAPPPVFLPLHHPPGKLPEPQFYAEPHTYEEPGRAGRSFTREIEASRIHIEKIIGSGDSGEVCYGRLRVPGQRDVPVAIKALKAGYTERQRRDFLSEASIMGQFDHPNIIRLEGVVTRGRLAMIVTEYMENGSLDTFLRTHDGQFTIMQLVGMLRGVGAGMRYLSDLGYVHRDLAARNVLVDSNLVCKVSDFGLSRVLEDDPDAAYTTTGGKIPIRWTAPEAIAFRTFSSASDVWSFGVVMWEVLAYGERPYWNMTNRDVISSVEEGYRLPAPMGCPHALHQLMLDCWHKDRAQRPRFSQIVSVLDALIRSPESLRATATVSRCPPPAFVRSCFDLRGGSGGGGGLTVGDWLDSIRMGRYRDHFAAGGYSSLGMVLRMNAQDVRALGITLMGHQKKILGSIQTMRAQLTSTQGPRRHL
# [9] = molecular target: T2, Ephrin type-A receptor 8 (Homo sapiens); details: at 10 µM
# [10] = molecular target: T3, Ephrin type-B receptor 1 (Homo sapiens) (UniProt P54762); details: at 1 µM
# T3 sequence (whole entry): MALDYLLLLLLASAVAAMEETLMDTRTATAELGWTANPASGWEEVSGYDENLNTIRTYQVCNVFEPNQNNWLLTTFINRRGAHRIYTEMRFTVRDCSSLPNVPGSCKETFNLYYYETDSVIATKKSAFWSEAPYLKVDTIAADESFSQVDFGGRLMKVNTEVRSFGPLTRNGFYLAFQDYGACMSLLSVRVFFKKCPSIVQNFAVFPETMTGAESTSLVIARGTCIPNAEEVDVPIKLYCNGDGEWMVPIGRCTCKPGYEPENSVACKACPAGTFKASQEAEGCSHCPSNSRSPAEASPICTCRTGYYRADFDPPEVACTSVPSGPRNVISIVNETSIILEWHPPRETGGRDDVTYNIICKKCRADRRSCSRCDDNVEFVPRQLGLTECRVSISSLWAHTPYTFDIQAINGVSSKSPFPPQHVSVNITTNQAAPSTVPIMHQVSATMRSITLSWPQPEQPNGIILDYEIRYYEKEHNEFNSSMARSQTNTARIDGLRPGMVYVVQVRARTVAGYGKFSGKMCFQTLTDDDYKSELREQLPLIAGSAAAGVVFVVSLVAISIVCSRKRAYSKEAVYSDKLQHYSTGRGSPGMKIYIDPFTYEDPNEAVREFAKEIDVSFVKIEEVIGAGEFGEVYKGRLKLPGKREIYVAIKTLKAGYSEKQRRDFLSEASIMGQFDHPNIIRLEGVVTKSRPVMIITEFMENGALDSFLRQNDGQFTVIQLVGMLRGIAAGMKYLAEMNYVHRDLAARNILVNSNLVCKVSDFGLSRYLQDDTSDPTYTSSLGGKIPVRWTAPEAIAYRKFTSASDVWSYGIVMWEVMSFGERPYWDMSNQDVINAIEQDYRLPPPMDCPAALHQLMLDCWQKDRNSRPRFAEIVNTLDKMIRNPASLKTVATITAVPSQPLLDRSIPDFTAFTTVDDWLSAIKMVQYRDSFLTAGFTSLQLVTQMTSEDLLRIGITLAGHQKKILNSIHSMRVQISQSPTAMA
# [11] = molecular target: T3, Ephrin type-B receptor 1 (Homo sapiens); details: at 10 µM
# [12] = molecular target: T4, Ephrin type-B receptor 2 (Homo sapiens) (UniProt P29323); details: at 1 µM
# T4 sequence (whole entry): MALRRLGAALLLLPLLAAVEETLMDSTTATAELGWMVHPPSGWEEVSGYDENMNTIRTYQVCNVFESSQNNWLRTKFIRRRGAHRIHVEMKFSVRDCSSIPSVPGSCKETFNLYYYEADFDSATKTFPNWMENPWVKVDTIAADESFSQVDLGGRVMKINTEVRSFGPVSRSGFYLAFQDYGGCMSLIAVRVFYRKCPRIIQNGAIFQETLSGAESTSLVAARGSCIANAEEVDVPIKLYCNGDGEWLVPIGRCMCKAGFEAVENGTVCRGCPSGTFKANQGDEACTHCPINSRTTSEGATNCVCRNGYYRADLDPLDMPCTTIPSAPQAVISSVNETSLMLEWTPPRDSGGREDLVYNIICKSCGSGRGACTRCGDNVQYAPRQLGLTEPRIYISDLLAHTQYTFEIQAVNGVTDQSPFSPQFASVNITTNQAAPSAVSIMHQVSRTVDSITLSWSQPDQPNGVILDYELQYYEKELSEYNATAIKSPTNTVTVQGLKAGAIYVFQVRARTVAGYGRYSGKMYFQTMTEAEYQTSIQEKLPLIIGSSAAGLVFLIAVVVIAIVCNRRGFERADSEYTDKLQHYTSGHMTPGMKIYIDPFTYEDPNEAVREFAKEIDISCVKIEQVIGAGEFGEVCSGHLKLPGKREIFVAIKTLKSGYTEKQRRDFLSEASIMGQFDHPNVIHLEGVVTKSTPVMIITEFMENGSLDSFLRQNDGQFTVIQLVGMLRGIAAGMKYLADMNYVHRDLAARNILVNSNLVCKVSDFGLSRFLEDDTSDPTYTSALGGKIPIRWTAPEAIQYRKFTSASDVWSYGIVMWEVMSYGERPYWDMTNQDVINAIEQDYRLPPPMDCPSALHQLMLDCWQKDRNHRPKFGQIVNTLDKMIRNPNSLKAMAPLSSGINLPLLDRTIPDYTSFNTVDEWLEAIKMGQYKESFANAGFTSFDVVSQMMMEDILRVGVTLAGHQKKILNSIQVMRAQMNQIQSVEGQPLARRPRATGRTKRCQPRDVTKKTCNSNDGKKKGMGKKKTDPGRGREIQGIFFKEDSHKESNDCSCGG
# [13] = molecular target: T4, Ephrin type-B receptor 2 (Homo sapiens); details: at 10 µM
# [14] = molecular target: T5, Ephrin type-B receptor 3 (Homo sapiens) (UniProt P54753); details: at 1 µM
# T5 sequence (whole entry): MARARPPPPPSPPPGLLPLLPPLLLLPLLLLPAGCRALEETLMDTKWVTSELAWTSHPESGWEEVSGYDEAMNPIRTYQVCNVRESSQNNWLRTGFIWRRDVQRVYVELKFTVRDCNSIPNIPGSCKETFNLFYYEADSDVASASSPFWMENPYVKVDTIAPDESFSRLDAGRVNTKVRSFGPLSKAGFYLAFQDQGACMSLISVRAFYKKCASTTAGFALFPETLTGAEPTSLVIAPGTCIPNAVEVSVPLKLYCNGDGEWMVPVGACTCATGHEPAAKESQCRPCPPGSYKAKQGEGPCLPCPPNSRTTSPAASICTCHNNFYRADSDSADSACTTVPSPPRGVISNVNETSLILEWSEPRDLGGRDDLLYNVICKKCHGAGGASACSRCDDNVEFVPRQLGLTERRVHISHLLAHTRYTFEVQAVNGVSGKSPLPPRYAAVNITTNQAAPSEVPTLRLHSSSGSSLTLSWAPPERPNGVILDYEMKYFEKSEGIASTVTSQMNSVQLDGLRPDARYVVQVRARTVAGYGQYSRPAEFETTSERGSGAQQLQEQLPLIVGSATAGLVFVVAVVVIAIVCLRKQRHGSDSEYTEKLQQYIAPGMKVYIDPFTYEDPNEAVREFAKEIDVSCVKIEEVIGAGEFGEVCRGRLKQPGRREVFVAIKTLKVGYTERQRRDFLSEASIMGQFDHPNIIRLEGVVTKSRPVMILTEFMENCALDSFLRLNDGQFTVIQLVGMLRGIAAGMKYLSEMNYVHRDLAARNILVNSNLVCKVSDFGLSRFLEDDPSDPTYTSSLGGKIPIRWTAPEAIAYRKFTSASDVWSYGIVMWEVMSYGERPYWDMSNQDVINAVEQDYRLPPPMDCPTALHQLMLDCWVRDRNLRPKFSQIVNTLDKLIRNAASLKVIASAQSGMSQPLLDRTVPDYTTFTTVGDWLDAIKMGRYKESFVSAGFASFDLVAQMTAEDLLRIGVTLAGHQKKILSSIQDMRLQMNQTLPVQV
# [15] = molecular target: T5, Ephrin type-B receptor 3 (Homo sapiens); details: at 10 µM
# [16] = molecular target: T6, Ephrin type-B receptor 4 (Homo sapiens) (UniProt P54760); details: at 1 µM
# T6 sequence (whole entry): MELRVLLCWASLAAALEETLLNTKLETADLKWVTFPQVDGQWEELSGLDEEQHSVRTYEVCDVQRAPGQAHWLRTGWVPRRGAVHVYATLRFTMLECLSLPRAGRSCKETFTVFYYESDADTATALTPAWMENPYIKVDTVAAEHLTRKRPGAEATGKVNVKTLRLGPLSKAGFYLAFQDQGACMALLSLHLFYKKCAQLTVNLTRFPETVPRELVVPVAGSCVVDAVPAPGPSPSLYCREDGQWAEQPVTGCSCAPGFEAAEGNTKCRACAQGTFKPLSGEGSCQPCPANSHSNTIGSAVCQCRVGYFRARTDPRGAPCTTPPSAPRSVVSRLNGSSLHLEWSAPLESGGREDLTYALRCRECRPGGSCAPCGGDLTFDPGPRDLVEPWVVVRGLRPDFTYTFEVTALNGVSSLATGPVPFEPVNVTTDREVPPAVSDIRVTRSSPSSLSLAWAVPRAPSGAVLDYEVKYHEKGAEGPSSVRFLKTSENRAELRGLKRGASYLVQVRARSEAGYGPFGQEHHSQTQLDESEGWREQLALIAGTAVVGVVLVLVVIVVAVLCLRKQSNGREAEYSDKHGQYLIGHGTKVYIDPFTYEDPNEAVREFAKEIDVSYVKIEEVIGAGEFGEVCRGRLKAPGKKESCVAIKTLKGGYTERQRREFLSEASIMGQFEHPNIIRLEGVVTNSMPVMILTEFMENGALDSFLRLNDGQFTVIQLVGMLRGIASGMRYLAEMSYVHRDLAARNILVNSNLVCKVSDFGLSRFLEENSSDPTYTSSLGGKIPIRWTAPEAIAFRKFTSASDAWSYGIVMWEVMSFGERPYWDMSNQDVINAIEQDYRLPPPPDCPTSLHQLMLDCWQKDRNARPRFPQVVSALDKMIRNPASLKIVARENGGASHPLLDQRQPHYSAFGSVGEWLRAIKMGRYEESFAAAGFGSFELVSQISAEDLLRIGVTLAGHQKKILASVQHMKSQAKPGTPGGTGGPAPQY
# [17] = molecular target: T6, Ephrin type-B receptor 4 (Homo sapiens); details: at 10 µM
# [18] = molecular target: Receptor tyrosine-protein kinase erbB-4 (Homo sapiens) (UniProt Q15303); details: at 1 µM
# Receptor tyrosine-protein kinase erbB-4 (Homo sapiens), sequence (Q15303 whole entry): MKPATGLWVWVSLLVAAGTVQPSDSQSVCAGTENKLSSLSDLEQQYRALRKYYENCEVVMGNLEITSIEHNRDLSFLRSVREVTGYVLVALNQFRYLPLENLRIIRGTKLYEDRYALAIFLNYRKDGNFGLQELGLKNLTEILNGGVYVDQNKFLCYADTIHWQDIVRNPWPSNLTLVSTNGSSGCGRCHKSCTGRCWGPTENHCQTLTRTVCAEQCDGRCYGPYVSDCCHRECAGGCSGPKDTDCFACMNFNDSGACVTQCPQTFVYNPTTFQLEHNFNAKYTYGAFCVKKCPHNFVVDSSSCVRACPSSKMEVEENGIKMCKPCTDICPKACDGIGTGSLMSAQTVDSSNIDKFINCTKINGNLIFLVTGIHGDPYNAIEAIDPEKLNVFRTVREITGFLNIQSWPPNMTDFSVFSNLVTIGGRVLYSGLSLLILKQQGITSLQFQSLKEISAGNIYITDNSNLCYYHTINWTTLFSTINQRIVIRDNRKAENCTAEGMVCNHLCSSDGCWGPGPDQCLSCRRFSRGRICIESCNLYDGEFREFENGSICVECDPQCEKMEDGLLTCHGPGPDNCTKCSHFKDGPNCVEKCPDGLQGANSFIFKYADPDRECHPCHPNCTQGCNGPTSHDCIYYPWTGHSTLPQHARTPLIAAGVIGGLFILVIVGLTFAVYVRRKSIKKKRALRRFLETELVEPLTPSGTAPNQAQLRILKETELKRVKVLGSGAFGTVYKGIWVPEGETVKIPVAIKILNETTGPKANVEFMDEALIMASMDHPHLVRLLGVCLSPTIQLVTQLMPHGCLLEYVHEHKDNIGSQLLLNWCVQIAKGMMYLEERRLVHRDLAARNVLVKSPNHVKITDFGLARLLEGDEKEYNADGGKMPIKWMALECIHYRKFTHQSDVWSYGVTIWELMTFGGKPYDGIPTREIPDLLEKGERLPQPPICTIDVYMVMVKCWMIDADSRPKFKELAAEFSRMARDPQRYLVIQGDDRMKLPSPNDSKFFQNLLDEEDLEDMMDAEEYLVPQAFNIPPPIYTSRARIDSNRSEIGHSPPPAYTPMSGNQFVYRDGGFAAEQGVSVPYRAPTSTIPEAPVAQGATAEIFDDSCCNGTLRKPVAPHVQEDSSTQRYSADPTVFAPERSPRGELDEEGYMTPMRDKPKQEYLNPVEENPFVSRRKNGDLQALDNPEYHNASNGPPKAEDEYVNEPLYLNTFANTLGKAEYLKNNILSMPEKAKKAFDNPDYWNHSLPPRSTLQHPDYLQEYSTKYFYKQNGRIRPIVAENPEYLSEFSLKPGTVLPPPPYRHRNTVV
# [19] = molecular target: Receptor tyrosine-protein kinase erbB-4 (Homo sapiens) (UniProt Q15303); details: at 10 µM
# [20] = molecular target: Focal adhesion kinase 1 (Homo sapiens) (UniProt Q05397); details: at 1 µM
structure (smiles),measurement,setting,value
NC(=O)Nc1sc(-c2ccc(F)cc2)cc1C(N)=O,residual activity,[1],33%
same,residual activity,[2],93%
same,residual activity,[3],43%
same,residual activity,[4],90%
same,residual activity,[5],28%
same,residual activity,[6],74%
same,residual activity,[7],25%
same,residual activity,[8],84%
same,residual activity,[9],54%
same,residual activity,[10],11%
same,residual activity,[11],0%
same,residual activity,[12],93%
same,residual activity,[13],19%
same,residual activity,[14],117% (inactive)
same,residual activity,[15],117%
same,residual activity,[16],49%
same,residual activity,[17],6%
same,residual activity,[18],91%
same,residual activity,[19],59%
same,residual activity,[20],68%
